Laboratory results from PubChem BioAssay (NCI).
Compounds without any hit were thinned out: in the full panel of roughly 79,000, 15% have a hit. Unmarked numbers belong to inactive results. Active and inactive are the calls of the source. Rule as the data show it: active = growth inhibition above about 70%; inactive = the rest.

Tests used:
[1] = NCI Yeast Anticancer Drug Screen. Data for the rad50 strain (AID 155);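 also: 0% = growth of vehicle-only cultures of the same strain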; conditions: S. cerevisiae rad50 strain growth inhibition; at 50.0 µM; active compounds read high
Summary of the method: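 Readout: growth inhibition relative to vehicle-treated cultures. Compound exposure was carried out in a genetically defined yeast strain deficient in DNA damage repair.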

[2] = NCI Yeast Anticancer Drug Screen. Data for the mec2-1 strain (AID 157); conditions: S. cerevisiae mec2-1 strain, at 50.0 µM, active compounds read high
Summary of the method: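 Growth inhibition is read against vehicle-treated controls after compound exposure of the mec2-1 yeast strain, which is defective in DNA damage repair or cell cycle control.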

[3] = NCI Yeast Anticancer Drug Screen. Data for the sgs1 mgt1 strain (AID 161);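 also: 0% = growth of cultures given vehicle only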; conditions: S. cerevisiae sgs1 mgt1 strain, at 50.0 µM, active compounds read high
Summary of the method: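 Compounds are added to genetically altered yeast, and growth is compared with cultures given vehicle alone to give percent inhibition.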

[4] = NCI Yeast Anticancer Drug Screen. Data for the cln2 rad14 strain (AID 165);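 also: 0% = growth equal to vehicle treated cultures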; conditions: S. cerevisiae cln2 rad14 strain, at 50.0 µM, active compounds read high
Summary of the method: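 Growth inhibition, relative to vehicle-treated controls, is the read-out. The test organism is a yeast strain with defined genetic alterations, cln2 rad14.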

[5] = NCI Yeast Anticancer Drug Screen. Data for the bub3 strain (AID 167); conditions: S. cerevisiae bub3 mutant strain, at 50.0 µM, active compounds read high
Summary of the method: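 Readout: yeast growth inhibition, expressed relative to vehicle-only wells. The test organism is a mutant strain from a panel with lesions in DNA repair or checkpoint genes.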

[6] = NCI Yeast Anticancer Drug Screen. Data for the mlh1 rad18 strain (AID 175); conditions: S. cerevisiae mlh1 rad18 strain growth inhibition; at 50.0 µM; active compounds read high
Summary of the method: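 Cells of a genetically altered yeast strain, deficient in DNA damage repair, were treated with compound. Their growth was then compared with that of vehicle-treated cultures to give inhibition.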

Row | Structure (SMILES) | growth inhibition [1] | growth inhibition [2] | growth inhibition [3] | growth inhibition [4] | growth inhibition [5] | growth inhibition [6]
1 | C[C@@]12CC/C(=N\OCC(=O)O)C=C1CC[C@H]1C2CC[C@]2(C)C1CC[C@H]2O (stereo not given in full) | -9.4% | -2.55% | -14.6% | -15.8% | 2.75% | -14.7%
2 | c1ccc(C[N+]23CN4CN(CN(C4)C2)C3)cc1 | 9.5% | -20% | -7.6% | 8.65% | -18.2% | -6.5%
3 | C[N+](C)(C)CC1(COC(=O)C(O)(c2ccccc2)c2ccccc2)CCCCC1 | -3.5% | 6.45% | -16.8% | -7.2% | -2.95% | 5.05%
4 | O=S1(=O)CCCCO1 | -6% | 1.65% | -10.9% | 17.2% | -8.95% | 4.4%
5 | O=C/C=C/c1ccco1 | 17.4% | -14.3% | -15.2% | 14.2% | -8.45% | 31.8%
6 | NCCc1ccccc1 | 0.15% | -20.6% | 1.5% | -17.4% | -18.3% | -9.9%
7 | CC(=O)Nc1cccc([As+](C)(C)C)c1 | 14.3% | 9.75% | -2.8% | -22.2% | -3.35% | 16.9%
8 | COc1ccc(N)cc1N | 6.8% | 18.1% | 5.5% | -42.4% | 25.5% | 11.1%
9 | C1C[N-]CC[N-]1.C1C[N-]CC[N-]1.N#CS.[Ni+2] | 5.1% | 5.65% | 1.4% | -11.9% | 7.6% | -5.4%
10 | CCCCCCCCCSCP(=O)(OCC)OCC | 99.5% (active) | 99.8% (active) | 99.7% (active) | 98.9% (active) | 99.5% (active) | 99.7% (active)
11 | [CH-]=C([CH2-])C.[Ni][Br].c1ccc([PH+](c2ccccc2)c2ccccc2)cc1 | 35.5% | 2.9% | 26.6% | -8.85% | -4.6% | -1.75%
12 | C1CN2CCOC2O1 | -12.4% | 15.2% | -9.1% | 4.65% | 7.45% | -7.1%
13 | CC(Cl)CN(CC(C)Cl)C(=O)Oc1ccc(CC(N)C(=O)O)cc1 (stereo not given) | 31.1% | 0.7% | 25.4% | -20.6% | -0.1% | 20.3%
14 | N#CC1=C(C#N)C(=O)C(Cl)=C(Cl)C1=O | 14.9% | 24.9% | 16.9% | 8.7% | 16.6% | 29.2%
15 | OCCN=Cc1c[nH]c2ccccc12 | -49.9% | -42.9% | -28.1% | 3.85% | -42.5% | -13.9%
16 | CN(C)CCNc1nc2c(no[n+]2[O-])c2ccccc12 | -28.9% | -24.8% | -14.3% | -12.8% | 3.35% | -19.9%
17 | Cc1ccc(N=C(C(c2ccccc2)c2ccccc2)N(CCCl)CCCl)cc1 | 24.2% | 3.45% | 19.9% | 13.3% | 18.1% | 24.1%
18 | O=[N+]([O-])c1cccc2ncccc12 | -2.95% | -14.4% | 18.4% | -6.55% | 17.7% | 9.3%
19 | CC1CCC2C(C)C3C(CC4C5CCC6CC(O)CCC6(C)C5CCC43C)N2C1 (stereo not given) | 17.1% | 23.4% | 17.5% | -29.1% | -18.4% | 15.7%
20 | O=P(O)(Nc1ccccc1)Nc1ccccc1 | 21.7% | 33.4% | 21% | -15.1% | 25.3% | 15.3%

Row | Structure (SMILES) | growth inhibition [1] | growth inhibition [2] | growth inhibition [3] | growth inhibition [4] | growth inhibition [5] | growth inhibition [6]
21 | O=NNc1cc(=O)[nH]c(=O)[nH]1 | 5.4% | -4.5% | -3.85% | -39.2% | -7.6% | -6.5%
22 | CCOP(=O)(OCC)/C(C#N)=C/c1ccc(C)o1 | -34.2% | -13.3% | -49.6% | -7% | -19.8% | -41.6%
23 | NC1C(=O)NC(=O)NC1=O | 4.2% | 11.4% | 8.4% | 15.1% | 4.6% | 22.8%
24 | CCOP(=O)(OCC)O/N=C(/C#N)c1ccccc1 | 11.3% | -6.4% | 18.4% | -0.35% | -7.45% | -1%
25 | COc1ccc(N)cc1OC | -2.15% | 1.35% | -4.8% | -12.2% | 6.7% | -5.4%
26 | CSC(SC)=C(C(=O)O)P(=O)(O)O | -32.4% | -3.05% | -8.2% | 19.1% | -9.8% | -16.6%
27 | CCOP(=O)(OCC)/C(C#N)=C/c1nccn1C | -15.2% | 0.15% | -13.7% | 34.3% | 24.1% | -34.4%
28 | O=C(CN1C(=O)c2ccccc2C1=O)OCCNCCCl | 98.2% (active) | 96.5% (active) | 98.1% (active) | 95.9% (active) | 97.4% (active) | 98.5% (active)
29 | CC(=O)c1ccc(Br)cc1 | 2% | -5.5% | -0.65% | 8.7% | 5.75% | 1%
30 | CCC[N+]12C(O)C(CC)C3CC1C1N(C)c4ccc(Br)cc4C14CC2C3C4O (stereo not given) | 27.9% | 8.3% | 4.35% | -12.3% | 6.85% | 20.9%
31 | O=C(O)CCCO | -13.8% | -20.3% | -23.9% | 3.3% | 1.45% | -10.4%
32 | O=C(CCC1C(=O)NC(=S)NC1=O)c1ccc2ccccc2c1 | 14.7% | 17.8% | -12.2% | 5.3% | -7.95% | -8.15%
33 | C[CH2][Pb]([Br])([CH2]C)[CH2]C | -17.7% | -1.4% | -5.85% | -14.1% | -4.15% | -1.45%
34 | COP(=O)(OC)C1(c2ccccc2)C2C3CCC(C3)C21 (stereo not given) | 1.75% | 21.7% | 2.65% | -7% | 14.8% | 17.8%
35 | O=c1oc2cc(O)ccc2c(O)c1C(c1ccc2ccccc2c1)c1c(O)c2ccc(O)cc2oc1=O | 8.65% | 31.2% | 36.7% | 35.8% | 17.2% | -17.4%
36 | CC(=O)CC(C)=O.CC(=O)CC(C)=O.CC(=O)CC(C)=O.[La] | 27.8% | 1.35% | 12.2% | 19.1% | -4.6% | 1.15%
37 | CCCCNC(=O)C(Cl)Cl | 20.2% | 5.4% | 8.65% | 2.4% | -14.8% | 13.9%
38 | O=C(O)c1cccc(Cl)c1 | 31.6% | 6% | 19.1% | 10.9% | 25.9% | 8.2%
39 | [Cl][Hg][Cl].c1ccc(N=P(c2ccccc2)(c2ccccc2)c2ccccc2)cc1 | 99.7% (active) | 99.8% (active) | 99.8% (active) | 99.5% (active) | 99.3% (active) | 99.6% (active)
40 | Cc1nc2ccc(Br)cc2c(=O)n1-c1nnc(C(C)(C)C)s1 | -10.9% | -40.4% | -23.2% | -5.75% | -20.6% | -12.2%
